In PubChem BioAssay (NCI):
This is part of a sample that, as a whole, favours compounds with a hit. Of some 83,000 tested, about 20% had one in any assay.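 Treatment: one concentration, 48 hours, 96-well format. Scoring: percent growth, with anything below 10 considered active.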 A number with no mark means an inactive call. Activity calls are given as the source filed them.

Key:
Assay in all cases: NCI-60 one-dose screen, 48 h (100 = growth as untreated, 0 = no growth, -100 = all killed)
Details in all cases: 10 µM
SK-MEL-2 melanoma = system: SK-MEL-2 melanoma
EKVX NSCLC = system: EKVX NSCLC
SN12C renal = system: SN12C renal
UO-31 renal = system: UO-31 renal
TK-10 renal = system: TK-10 renal
ACHN renal = system: ACHN renal
CAKI-1 renal = system: CAKI-1 renal
CCRF-CEM leukemia = system: CCRF-CEM leukemia
RPMI-8226 leukemia = system: RPMI-8226 leukemia
OVCAR-8 ovarian = system: OVCAR-8 ovarian
OVCAR-5 ovarian = system: OVCAR-5 ovarian
OVCAR-4 ovarian = system: OVCAR-4 ovarian
SK-OV-3 ovarian = system: SK-OV-3 ovarian
IGROV1 ovarian = system: IGROV1 ovarian
HS 578T breast = system: HS 578T breast
NCI/ADR-RES ovarian = system: NCI/ADR-RES ovarian
A498 renal = system: A498 renal
MOLT-4 leukemia = system: MOLT-4 leukemia
SR leukemia = system: SR leukemia
OVCAR-3 ovarian = system: OVCAR-3 ovarian

Row | SMILES | growth (SK-MEL-2 melanoma) | growth (EKVX NSCLC) | growth (SN12C renal) | growth (UO-31 renal) | growth (TK-10 renal) | growth (ACHN renal) | growth (CAKI-1 renal) | growth (CCRF-CEM leukemia) | growth (RPMI-8226 leukemia) | growth (OVCAR-8 ovarian) | growth (OVCAR-5 ovarian) | growth (OVCAR-4 ovarian) | growth (SK-OV-3 ovarian) | growth (IGROV1 ovarian) | growth (HS 578T breast) | growth (NCI/ADR-RES ovarian) | growth (A498 renal) | growth (MOLT-4 leukemia) | growth (SR leukemia) | growth (OVCAR-3 ovarian)
1 | Cc1ccc(-c2nc3ccc(C(=O)N=Nc4c(O)[nH]c5ccc(Br)cc45)cc3[nH]2)cc1 | 113% | 94.9% | 95.3% | 80.3% | 114% | 101% | 92.7% | 34.7% | 49.6% | 39.9% | 62.8% | 45.7% | 96.1% | 87.4% | 94.1% | 99.7% |  |  |  | 
2 | COc1cc2c3c(n(CCCN4CCOCC4)c(=O)c2cc1OC)-c1nc2c(cc1C3=O)OCO2 | 111% | 48.8% | 8.3% (active) | 15.3% |  | -11.7% (active) | 6.77% (active) | 14.4% | 18.7% | 30.3% | 37.2% | 6.71% (active) | -4.15% (active) | 36.7% | 71.6% | 17.1% | 76.9% | 24.7% | 12.5% | 8.69% (active)
3 | CC1(c2ccccc2)NC(=O)N(CC(=O)Nc2ccc(C(=O)/C=C/C=C/c3ccccc3)cc2)C1=O (centres undefined) | 90% | 71.6% | 66.9% | 54.9% | 84.6% | 48.4% | 63.2% | 32.4% |  | 45% | 84.1% | 68.7% | 120% | 86.5% | 57.6% | 82.7% |  | 18.6% | 15.2% | 47.1%
4 | CC(=O)NCC1=C(C)C=C2C(=O)[C@](C)(O)C3(CC3)C(C)=C21 | -74.7% (active) | -26.1% (active) | -74.7% (active) | -32.2% (active) | -6.87% (active) | -37.4% (active) | -31.6% (active) | 51.9% | 82.7% | -63.6% (active) | -28.8% (active) |  | -58.5% (active) | -39.3% (active) | -37.4% (active) | -46.1% (active) |  |  |  | 
5 | O=C(CSc1nnc(-c2ccc3nc(-c4ccccc4)[nH]c3c2)o1)Nc1ccc(Br)cc1 | 81.2% | 81.4% | 45.8% | 74.4% |  | 63% | 76.2% | 39.4% | 41% | 24.8% | 86.1% | 81.3% | 80% | 80.4% | 79.6% | 78.1% | 101% | 16.8% | 32.1% | 73.9%
6 | O=c1oc2ccc(-c3ccc(F)cc3F)cc2c(=O)n1-c1ccc(F)cc1 | -61.5% (active) | 4.34% (active) | -13.3% (active) | -3.9% (active) | 20.5% | -12.7% (active) | -24.1% (active) | 1.33% (active) | -26.9% (active) | 14.7% | 50.8% | 10.8% | -11% (active) | 23.5% | -0.922% (active) | -16.9% (active) |  | -32.1% (active) |  | 3.4% (active)
7 | Cc1cc(=O)oc2cc(OCCCCOc3ccc(/C=C/C(=O)Nc4ccccc4[N+](=O)[O-])cc3)ccc12 | 117% | 105% | 100% | 90.6% |  | 108% | 100% | 99.8% | 108% | 111% | 108% | 109% | 119% | 106% | 111% | 115% | 127% | 108% | 88% | 128%
8 | Cc1noc2c(Cc3ccccc3)nn(CC(=O)N/N=C/c3ccc(F)cc3)c(=O)c12 | 73.7% | 70.8% | 25.6% | 5.87% (active) | 59.2% | 9.34% (active) | 33.2% | 100% | 83.7% | 33.1% | 93.7% | 5.18% (active) | 28.9% | 70.4% | -1.33% (active) | 60.7% |  | 106% | 102% | 44.6%
9 | CC(=O)c1ccc(NC(=O)NCn2c(=O)[nH]c3ccccc3c2=O)cc1 | 106% | 92.5% | 94.2% | 73.7% | 105% | 99.2% | 91.2% | 91.6% | 87.8% | 101% | 107% | 107% | 94.9% | 104% | 97.3% | 107% |  |  |  | 131%
10 | CN1CCN(c2ccc(Nc3nc(NCCCNC(=O)c4ccccc4)c4sccc4n3)cc2)CC1 | 114% | 89.9% | 84.4% | 74.9% | 117% | 60.1% | 72.5% | 25.2% | 14.8% | 55.9% | 88.4% | 77.9% | 113% | 94.9% | 78.8% | 82.3% |  |  |  | 78.5%
11 | COc1ccc(CCN2C(=O)/C(=C/c3csc(C#N)n3)SC2=S)cc1OC | 85.6% | 79.8% | 31.8% | 15.5% | 1.31% (active) | 8.31% (active) | 25.3% |  | -7.56% (active) | 69.2% | 116% | 66.3% | 107% | 90.7% | 66.3% | 93.3% |  | -10.7% (active) |  | -17.7% (active)
